Assay outcomes: PubChem, National Center for Advancing Translational Sciences (NCATS)
JMJD2A Tudor inh: JMJD2A Tudor domain (human) inhibition. O75164. AID 504339. Potency, µM (doses to about 114 µM), without a hit: at the highest dose activity change, negative = inhibition, hits mostly inhibitors. 4.4% of 390,000 active. AlphaScreen JMJD2A-Tudor / H3K4me3 peptide binding; further: on the % scale 0 is the no-effect control and ±100 the full control effect; nearly all actives have a fitted effect of over 50% in size
PLK1 PBD inh: blocks phosphopeptide binding to human PLK1 polo-box domain; P53350; Plk1 PBD binding of FITC phosphopeptide, fluorescence polarization; Potency, µM, without a hit: max response, negative = inhibition, usual class: inhibitors; 2.8% of 360,000 active; AID 720504; further: series mostly up to about 57 µM; on the % scale 0 is the no-effect control and ±100 the full control effect; nearly all actives have a fitted effect of over 65% in size
HP1b binding inh: blocks HP1-beta chromodomain binding to methylated histone tails | AlphaScreen HP1-beta / biotin-H3K9me3 peptide binding | Potency, µM (titrated, usually from 114 µM), for the others: at the highest dose activity change, negative = inhibition, hits mostly inhibitors | 0.56% of 390,000 active | AID 540317; further: nearly all actives have a fitted effect of over 70% in size
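AlphaScreen: HP1-beta (50 nM) preformed 30 min with biotin-H3(1-18)K9me3 peptide (50 nM) in PBS pH 7.4, 0.01% Tween-20. Compound added for 30 min at RT, then streptavidin donor/nickel chelate acceptor beads (10 ug/mL) for 30 min.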
BAZ2B block: BAZ2B (human) inhibition; AID 504333; AlphaScreen BAZ2B-H3K14Ac peptide displacement; 4.4% of 360,000 active; Potency, µM (highest dose often 114 µM), without a hit: at the highest dose activity change, negative = inhibition, most hits filed as inhibitors; further: on the % scale 0 is the no-effect control and ±100 the full control effect; nearly all actives have a fitted effect of over 60% in size
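Multi-concentration screen (max 110 uM) measuring displacement of acetylated histone H3 peptide from BAZ2B by AlphaScreen, using 50 nM protein, 50 nM peptide and 10 ug/mL streptavidin donor plus Ni-chelate acceptor beads.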
G9a inh: blocks human histone lysine methyltransferase G9a | Q96KQ7 | 8.8% of 350,000 active | AID 504332 | G9a H3K9 monomethylation, AlphaScreen, 2 h | Potency, µM (titrated, usually from 102 µM), inactives show top-dose activity, negative = inhibition, actives largely listed as inhibitors; further: on the % scale 0 is the no-effect control and ±100 the full control effect; nearly all actives have a fitted effect of over 75% in size
Target sequence (Q96KQ7 913-1193 limits assumed): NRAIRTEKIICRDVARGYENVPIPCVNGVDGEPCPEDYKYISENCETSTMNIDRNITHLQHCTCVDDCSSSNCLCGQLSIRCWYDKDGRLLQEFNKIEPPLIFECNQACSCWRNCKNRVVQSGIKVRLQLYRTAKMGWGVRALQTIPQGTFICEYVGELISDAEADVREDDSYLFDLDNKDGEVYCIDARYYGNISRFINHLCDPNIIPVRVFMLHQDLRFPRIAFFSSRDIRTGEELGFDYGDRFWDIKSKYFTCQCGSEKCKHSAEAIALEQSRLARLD
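AlphaScreen read-out: biotin-H3K9 peptide (500 nM) methylation by 20 nM enzyme with 20 uM SAM, 2 h at room temperature after 15 min compound preincubation; anti-monomethyl H3K9 antibody plus donor/acceptor beads, 10 min dark.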
VDR inh: vitamin D3 receptor (human) inhibition | VDR-SRC2-3 peptide fluorescence polarization, 2 h | Potency, µM, without a hit: max response, negative = inhibition, usual class: inhibitors | 0.93% of 400,000 active; further: on the % scale 0 is the no-effect control and ±100 the full control effect
Target sequence (P11473 whole entry, looked up): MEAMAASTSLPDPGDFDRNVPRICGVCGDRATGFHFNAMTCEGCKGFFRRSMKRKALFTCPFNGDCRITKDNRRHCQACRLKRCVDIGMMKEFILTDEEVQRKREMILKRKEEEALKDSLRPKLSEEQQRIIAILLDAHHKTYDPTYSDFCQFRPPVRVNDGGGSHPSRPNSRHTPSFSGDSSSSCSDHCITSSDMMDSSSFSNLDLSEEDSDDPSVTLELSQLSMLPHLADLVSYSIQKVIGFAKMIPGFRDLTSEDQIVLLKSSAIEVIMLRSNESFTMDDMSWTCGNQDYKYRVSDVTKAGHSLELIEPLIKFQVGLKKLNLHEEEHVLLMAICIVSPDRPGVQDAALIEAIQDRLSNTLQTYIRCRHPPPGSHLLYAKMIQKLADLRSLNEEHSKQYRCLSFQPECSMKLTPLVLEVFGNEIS
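Measured by FP: displacement of SRC2-3 coactivator peptide from VDR by library compounds, following a two-hour ambient incubation.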
* hit, by the source's call; ! = not active in a repeat; [ ] = dose if it differs, or a comment. The list is not random: actives were taken first. Their share in the collection is about 11%. The call rests on the fitted dose curve; in most records, active means well fitted curve in the direction sought with a large enough effect; inconclusive means small, poorly fitted or top-dose-only effect, or another doubt; inactive means no such curve, though single readings can be large; an effect the other way counts as inactive or inconclusive. Potency means the concentration at half of the fitted maximal effect.

Results for O=C(Cn1cc(C(=O)c2ccccc2)c2ccccc21)Nc1ccc(Br)cc1 ?
JMJD2A Tudor inh: 4%; HP1b binding inh: 21%; BAZ2B block: 3%; G9a inh: 13%[59 µM]; VDR inh: -6%

What do the screens show for `COc1ccccc1C(=O)C1CCCN(Cc2cnc(C)s2)C1` (centres undefined)?
JMJD2A Tudor inh: -18%; PLK1 PBD inh: -12%; HP1b binding inh: 19%; BAZ2B block: inconclusive; G9a inh: -30%; VDR inh: 17%

Results for Cc1ccc(C)c(CN2C(=O)c3ccccc3Sc3ccc(C(=O)N4CCC5(CC4)OCCO5)cc32)c1 ?
JMJD2A Tudor inh: -27%; HP1b binding inh: 1%; BAZ2B block: -24%; G9a inh: -5%[59 µM]; VDR inh: -3%

What do the screens show for `Cc1cc(C)cc(Oc2nc3ccccn3c(=O)c2/C=C(\C#N)c2nc3ccccc3s2)c1`?
JMJD2A Tudor inh: -12%; HP1b binding inh: 50%; BAZ2B block: -18%; G9a inh: 3.5µM*; VDR inh: -29%

Results for Cc1ccc(NC(=O)CN2C(=O)CN=C(c3ccccc3)c3ccccc32)cc1Cl ?
JMJD2A Tudor inh: -14%; HP1b binding inh: 14%; BAZ2B block: -6%; G9a inh: -12%[59 µM]; VDR inh: 15%

Results for O=C(NC(=S)N1C[C@H]2C[C@H](C1)c1cccc(=O)n1C2)c1ccc(Cl)cc1 ?
JMJD2A Tudor inh: inconclusive; PLK1 PBD inh: 0%; HP1b binding inh: 11%; BAZ2B block: -7%; G9a inh: inconclusive; VDR inh: -2%

How did CC1CCC(NCCc2ccc3c(c2)OCO3)CC1 (centres undefined) do in these assays?
JMJD2A Tudor inh: 3.2µM*; PLK1 PBD inh: 2%; HP1b binding inh: inconclusive; BAZ2B block: inconclusive; G9a inh: inconclusive; VDR inh: 13%

Results for Cc1nnc(NC(=O)c2cccn(Cc3cccc([N+](=O)[O-])c3)c2=O)s1 ?
JMJD2A Tudor inh: -18%; HP1b binding inh: -11%; BAZ2B block: 1%; G9a inh: -6%[59 µM]; VDR inh: -7%

What do the screens show for `CCOC(=O)[C@]12Cc3cc(C)ccc3[C@H]1N(C)C(=O)c1ccccc12`?
PLK1 PBD inh: -17%

How did CC(=O)OO do in these assays?
G9a inh: 26%[59 µM]; VDR inh: 1%

How did CC/C(=N\Nc1cccc2ccccc12)c1c(O)[nH]c(=O)[nH]c1=O do in these assays?
JMJD2A Tudor inh: 79µM*; PLK1 PBD inh: -9%; HP1b binding inh: -14%; BAZ2B block: inconclusive; G9a inh: 1.6µM*; VDR inh: -7%

Results for CC(C)(O)C(Cl)(Cl)Cl ?
G9a inh: inconclusive; VDR inh: -9%

What do the screens show for `O=[N+]([O-])c1cccnc1N1CCCNCC1`?
JMJD2A Tudor inh: -17%; PLK1 PBD inh: -1%; HP1b binding inh: 10%; BAZ2B block: -3%; G9a inh: 45µM*; VDR inh: 12%

How did O=c1oc2ccccc2cc1-c1cn2cc(Cc3ccc(F)cc3)sc2n1 do in these assays?
JMJD2A Tudor inh: -4%; HP1b binding inh: 58%; BAZ2B block: 30%; G9a inh: 51%[59 µM]; VDR inh: -1%

Results for CCOc1ccc(NC(=O)CN(c2ccc(Cl)cc2C)S(=O)(=O)c2ccccc2)cc1 ?
JMJD2A Tudor inh: -12%; HP1b binding inh: 20%; BAZ2B block: inconclusive; G9a inh: -42%[59 µM]; VDR inh: 14%

How did O=C(OC1Cc2c(O)cc(O)cc2OC1c1cc(O)c(O)c(O)c1)c1cc(O)c(O)c(O)c1 (centres undefined) do in these assays?
VDR inh: 50µM*

What do the screens show for `CC(C)Oc1ccc(C2C(C#N)=C(N)Oc3c2c(=O)oc2ccccc32)cc1` (centres undefined)?
JMJD2A Tudor inh: -10%[57.1 µM]; PLK1 PBD inh: -5%; HP1b binding inh: 16%; BAZ2B block: 14%; G9a inh: 24%[59 µM]; VDR inh: -3%

Results for O=c1[nH]c(=O)n(-c2ccccc2F)c(O)c1/C=C1\C=Nc2ccccc21 ?
JMJD2A Tudor inh: -25%; PLK1 PBD inh: 4.2µM*; HP1b binding inh: 13%; BAZ2B block: inconclusive; G9a inh: inconclusive; VDR inh: -17%

What do the screens show for `CCOc1ccc(N2C(=O)/C(=C/c3ccco3)C(=O)NC2=S)cc1`?
JMJD2A Tudor inh: 0.79µM*; PLK1 PBD inh: 1.3µM*; HP1b binding inh: 1.6µM*; BAZ2B block: 28µM*; G9a inh: 16%[0.501 µM]; VDR inh: 79µM*

Results for O=C1NC(=O)C(=Cc2ccccc2Oc2ccc(F)cc2)C(=O)N1 ?
JMJD2A Tudor inh: -2%; PLK1 PBD inh: 12µM*; HP1b binding inh: 42%; BAZ2B block: 16%; G9a inh: 10µM*; VDR inh: 50µM*

How did CCOC(=O)c1c(C)n(Cc2ccccc2)c2ccc(OCC(O)CN3C(=O)CNC3=O)cc12 (centres undefined) do in these assays?
JMJD2A Tudor inh: -33%; PLK1 PBD inh: -1%; HP1b binding inh: -5%; BAZ2B block: -3%; G9a inh: 11%[59 µM]; VDR inh: 2%

How did CC[C@@H](CO)NC(=O)[C@H]1C=C2c3cccc4c3c(cn4C)C[C@H]2N(C)C1 do in these assays?
G9a inh: 35%[12.7 µM]; VDR inh: 32µM*

How did COc1ccc(NC(=O)c2ccco2)cc1NC(=O)COc1cccc(C)c1C do in these assays?
JMJD2A Tudor inh: -18%; HP1b binding inh: inconclusive; BAZ2B block: 0%; G9a inh: 14%[59 µM]; VDR inh: -7%

Results for C#CC(C)(O)CC (centres undefined) ?
G9a inh: 5%[12.7 µM]; VDR inh: 5%

How did Cc1cccc(N2CCc3c2nc2ccccc2c3N)c1 do in these assays?
JMJD2A Tudor inh: 3.2µM*!; PLK1 PBD inh: -8%; HP1b binding inh: inconclusive; BAZ2B block: inconclusive; G9a inh: inconclusive; VDR inh: -3%

What do the screens show for `CCc1ccccc1NC(=O)NNS(=O)(=O)c1cc(C)ccc1C`?
JMJD2A Tudor inh: -14%; PLK1 PBD inh: 6%; HP1b binding inh: 21%; BAZ2B block: 0%; G9a inh: 58%; VDR inh: -8%

What do the screens show for `COc1cc(/C=C2\C(=O)NC(=O)N(c3ccc(C)cc3)C2=O)cc(OC)c1O`?
JMJD2A Tudor inh: -3%; PLK1 PBD inh: inconclusive; HP1b binding inh: 25%; BAZ2B block: 4%; G9a inh: 20µM*; VDR inh: -28%

How did OC[C@@H]1[C@@H](O)[C@H](O)[C@H]2[C@@H](O)CCN21 do in these assays?
VDR inh: -2%

How did COc1ccc2c(c1)c(=O)c(C(=O)c1ccc(Cl)cc1)cn2CC(=O)Nc1ccc2c(c1)OCCO2 do in these assays?
JMJD2A Tudor inh: -3%; HP1b binding inh: 52%; BAZ2B block: -1%; G9a inh: 19%[59 µM]; VDR inh: -11%

Results for CN(CCc1nnc(N)s1)[N+](=O)[O-] ?
JMJD2A Tudor inh: -15%; PLK1 PBD inh: inconclusive; HP1b binding inh: 40%; BAZ2B block: -1%; G9a inh: 22µM*; VDR inh: 11%

Results for COc1cc(Cc2ccc(N)c(OC)c2)ccc1N ?
JMJD2A Tudor inh: inconclusive; PLK1 PBD inh: -3%; HP1b binding inh: -21%; BAZ2B block: inconclusive; G9a inh: 71µM*; VDR inh: 24%

Results for COc1ccc(-n2c(O)c(/C=C3\C=Nc4ccc(Br)cc43)c(=O)[nH]c2=O)cc1 ?
JMJD2A Tudor inh: -13%; PLK1 PBD inh: 1.1µM*; HP1b binding inh: 9%; BAZ2B block: -12%; G9a inh: -15%; VDR inh: inconclusive
